In PubChem BioAssay (Tox21):
Results filed as inconclusive are left out. Calls of active or inactive are those of the source. Calls follow the shape of the dose curve; as a rule, active = well fitted curve in the direction sought with a large enough effect in the repeat runs; inconclusive = weak or mixed curves; inactive = no such curve, though single readings can be large; an effect the other way counts as inactive or inconclusive.

Assays:
[1] = qHTS RealTime-Glo MT Cell Viability Assay in HepG2 cells - 40 hour (AID 1224870); also: nearly all actives have a fitted effect of over 50% in size
Method in brief: (§1)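 Real-time viability: cells seeded at 600 per well together with NanoLuc and cell-permeant prosubstrate, compounds added after 5 h incubation. Luminescence tracked at 0, 8, 16, 24, 32 and 40 h of exposure.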

[2] = A CellTox Green Cytotoxicity Assay to monitor cytotoxicity in HEK293 cells - 40 hour (AID 1224871); also: nearly all actives have a fitted effect of over 45% in size
Method in brief: (§2)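 Dead-cell fluorescence measured kinetically: asymmetric cyanine dye, HEK293, 600 cells/well, 5 h settle, 23 nL cpd/DMSO, 37 C, reads 0–40 h every 8 h.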

[3] = qHTS RealTime-Glo MT Cell Viability Assay in HEK293 cells - 16 hour (AID 1224872); also: top concentration of the series differs between compounds; nearly all actives have a fitted effect of over 50% in size
Method in brief: (§3)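 Cells + reagent dispensed (600 cells/well, HEK293) → 5 h at 37 C/5% CO2 → 23 nL compound in DMSO pinned → 40 h at 37 C → luminescence read at 0, 8, 16, 24, 32, 40 h.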

[4] = qHTS RealTime-Glo MT Cell Viability Assay in HepG2 cells - 8 hour (AID 1224873); also: nearly all actives have a fitted effect of over 55% in size
Method in brief: as §1

[5] = qHTS RealTime-Glo MT Cell Viability Assay in HEK293 cells - 40 hour (AID 1224874); conditions: RealTime-Glo luminescence; max response: hits give low values; also: nearly all actives have a fitted effect of over 50% in size
Method in brief: (§4)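 600 HEK293 cells per well, dispensed already mixed with RealTime-Glo MT reagents. Compound dosing came 5 h later. The same wells were read for luminescence at 0, 8, 16, 24, 32 and 40 h of exposure at 37 C.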

[6] = A CellTox Green Cytotoxicity Assay to monitor cytotoxicity in HEK293 cells - 24 hour (AID 1224875); also: series mostly up to about 77 µM; nearly all actives have a fitted effect of over 45% in size
Method in brief: as §2

[7] = A CellTox Green Cytotoxicity Assay to monitor cytotoxicity in HepG2 cells - 16 hour (AID 1224876); also: nearly all actives have a fitted effect of over 45% in size
Method in brief: (§5)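 First, HepG2 cells (600/well) mixed with reagent were plated; second, after 5 h at 37 C they received compounds via pintool; third, fluorescence was measured at 0 h through 40 h at 8 h intervals.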

[8] = qHTS RealTime-Glo MT Cell Viability Assay in HepG2 cells - 32 hour (AID 1224877); also: nearly all actives have a fitted effect of over 55% in size
Method in brief: (§6)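 Real-time, nonlytic viability: 600 HepG2 cells/well mixed with NanoLuc enzyme plus prosubstrate; 5 h settle, compound (DMSO) added by pintool; luminescence monitored over 40 h at 37 C.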

[9] = A CellTox Green Cytotoxicity Assay to monitor cytotoxicity in HepG2 cells - 24 hour (AID 1224878); also: nearly all actives have a fitted effect of over 45% in size
Method in brief: as §5

[10] = A CellTox Green Cytotoxicity Assay to monitor cytotoxicity in HepG2 cells - 40 hour (AID 1224879); also: nearly all actives have a fitted effect of over 40% in size
Method in brief: as §5

[11] = qHTS RealTime-Glo MT Cell Viability Assay in HEK293 cells - 0 hour (AID 1224880)
Method in brief: as §4

[12] = A CellTox Green Cytotoxicity Assay to monitor cytotoxicity in HEK293 cells - 32 hour (AID 1224881); also: nearly all actives have a fitted effect of over 40% in size
Method in brief: as §2

[13] = A CellTox Green Cytotoxicity Assay to monitor cytotoxicity in HepG2 cells - 0 hour (AID 1224882); also: nearly all actives have a fitted effect of over 35% in size
Method in brief: as §5

[14] = A CellTox Green Cytotoxicity Assay to monitor cytotoxicity in HepG2 cells - 32 hour (AID 1224883); also: nearly all actives have a fitted effect of over 50% in size
Method in brief: as §5

[15] = A CellTox Green Cytotoxicity Assay to monitor cytotoxicity in HEK293 cells - 8 hour (AID 1224884); also: nearly all actives have a fitted effect of over 35% in size
Method in brief: as §2

[16] = qHTS RealTime-Glo MT Cell Viability Assay in HepG2 cells - 16 hour (AID 1224885); also: nearly all actives have a fitted effect of over 50% in size
Method in brief: as §6

[17] = qHTS RealTime-Glo MT Cell Viability Assay in HEK293 cells - 24 hour (AID 1224886)
Method in brief: as §3

[18] = qHTS RealTime-Glo MT Cell Viability Assay in HEK293 cells - 8 hour (AID 1224887)
Method in brief: as §4

[19] = A CellTox Green Cytotoxicity Assay to monitor cytotoxicity in HEK293 cells - 16 hour (AID 1224888); also: nearly all actives have a fitted effect of over 35% in size
Method in brief: as §2

[20] = qHTS RealTime-Glo MT Cell Viability Assay in HepG2 cells - 0 hour (AID 1224889); also: nearly all actives have a fitted effect of over 50% in size
Method in brief: as §6
% is scaled to controls: 0 for no effect and ±100 for the full control effect.

CCOC(=O)C(=O)OCC
inactive: Potency [1] | Potency [2] | Potency [3] | Potency [4] | max response [5] 6.27% | Potency [6] | Potency [7] | Potency [8] | Potency [9] | Potency [10] | Potency [11] | Potency [12] | Potency [13] | Potency [14] | Potency [15] | Potency [16] | Potency [17] | Potency [18] | Potency [19] | Potency [20]

CCCCCCCCCCCC
inactive: Potency [1] | Potency [2] | Potency [3] | Potency [4] | max response [5] 0.33% | Potency [6] | Potency [7] | Potency [8] | Potency [9] | Potency [10] | Potency [11] | Potency [12] | Potency [13] | Potency [14] | Potency [15] | Potency [16] | Potency [17] | Potency [18] | Potency [19] | Potency [20]

Cc1c(NC(C)C)c(=O)n(-c2ccccc2)n1C
inactive: Potency [1] | Potency [2] | Potency [3] | Potency [4] | max response [5] 2.55% | Potency [6] | Potency [7] | Potency [8] | Potency [9] | Potency [10] | Potency [11] | Potency [12] | Potency [13] | Potency [14] | Potency [15] | Potency [16] | Potency [17] | Potency [18] | Potency [19] | Potency [20]

O=[N+]([O-])c1ccc(F)cc1F
inactive: Potency [1] | Potency [2] | Potency [3] | Potency [4] | max response [5] 9.7% | Potency [6] | Potency [7] | Potency [8] | Potency [9] | Potency [10] | Potency [11] | Potency [12] | Potency [13] | Potency [14] | Potency [15] | Potency [16] | Potency [17] | Potency [18] | Potency [19] | Potency [20]

Cc1cc2c(cc1S(N)(=O)=O)S(=O)(=O)CCC2
inactive: Potency [1] | Potency [2] | Potency [3] | Potency [4] | max response [5] 2.68% | Potency [6] | Potency [7] | Potency [8] | Potency [9] | Potency [10] | Potency [11] | Potency [12] | Potency [13] | Potency [14] | Potency [15] | Potency [16] | Potency [17] | Potency [18] | Potency [19] | Potency [20]

O=C(O)c1ccccc1OP(=O)(O)O
inactive: Potency [1] | Potency [2] | Potency [3] | Potency [4] | max response [5] -0.358% | Potency [6] | Potency [7] | Potency [8] | Potency [9] | Potency [10] | Potency [11] | Potency [12] | Potency [13] | Potency [14] | Potency [15] | Potency [16] | Potency [17] | Potency [18] | Potency [19] | Potency [20]

C[C@H](NC(CCc1ccccc1)C(=O)O)C(=O)N1CCC[C@H]1C(=O)O (stereo partly drawn)
inactive: Potency [1] | Potency [2] | Potency [3] | Potency [4] | max response [5] -70.9% | Potency [6] | Potency [7] | Potency [8] | Potency [9] | Potency [10] | Potency [11] | Potency [12] | Potency [13] | Potency [14] | Potency [15] | Potency [16] | Potency [17] | Potency [18] | Potency [19] | Potency [20]

CC(=O)Nc1ccc(S(N)(=O)=O)cc1
inactive: Potency [1] | Potency [2] | Potency [3] | Potency [4] | max response [5] 14.7% | Potency [6] | Potency [7] | Potency [8] | Potency [9] | Potency [10] | Potency [11] | Potency [12] | Potency [13] | Potency [14] | Potency [15] | Potency [16] | Potency [17] | Potency [18] | Potency [19] | Potency [20]

O=C1CCCC(=O)C1
inactive: Potency [1] | Potency [2] | Potency [3] | Potency [4] | max response [5] 1.44% | Potency [6] | Potency [7] | Potency [8] | Potency [9] | Potency [10] | Potency [11] | Potency [12] | Potency [13] | Potency [14] | Potency [15] | Potency [16] | Potency [17] | Potency [18] | Potency [19] | Potency [20]

CCOC(=O)c1c(C)n(C)c2ccc(O)cc12
inactive: Potency [1] | Potency [2] | Potency [3] | Potency [4] | max response [5] -25.6% | Potency [6] | Potency [7] | Potency [8] | Potency [9] | Potency [10] | Potency [11] | Potency [12] | Potency [13] | Potency [14] | Potency [15] | Potency [16] | Potency [17] | Potency [18] | Potency [19] | Potency [20]

O=C1OC(=O)C2CCCCC12 (stereo not drawn)
inactive: Potency [1] | Potency [2] | Potency [3] | Potency [4] | max response [5] 1.13% | Potency [6] | Potency [7] | Potency [8] | Potency [9] | Potency [10] | Potency [11] | Potency [13] | Potency [14] | Potency [15] | Potency [16] | Potency [17] | Potency [18] | Potency [19] | Potency [20]

O=c1[nH]c(=O)n([C@H]2C[C@H](O)[C@@H](CO)O2)cc1I
inactive: Potency [1] | Potency [2] | Potency [3] | Potency [4] | max response [5] 5.93% | Potency [6] | Potency [7] | Potency [8] | Potency [9] | Potency [10] | Potency [11] | Potency [13] | Potency [14] | Potency [15] | Potency [16] | Potency [17] | Potency [18] | Potency [19] | Potency [20]
